In the supplement of paper PMC12808144:
Unmarked numbers belong to inactive results.

tested on: Mel-DCC-11-R; experiment: cell viability relative to DMSO control (fraction of DMSO control); higher = less cytotoxic, active = 0.8 or less; conditions: 1 µM; 120 h; vemurafenib co-treatment 0 µM
Summary of the method: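 The screen used 384-well plates acoustically pre-spotted with 315 approved anti-cancer drugs from TargetMol, each at 1 µM in duplicate. Into each well went 40 µl of cells, 2500 NHEM-hTERT immortalized melanocytes or 1500 of patient-derived Mel-DCC-11 or its resistant subline Mel-DCC-11-R, and plates were kept 120 h, with the subline also tested alongside 8 µM of its selecting drug. Readout was by ATPlite 1step luminescence. Viability values were normalised to vehicle-treated controls and averaged between duplicates.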

| SMILES | cell viability |
| --- | --- |
| COc1cc2nccc(Oc3ccc(NC(=O)C4(C(=O)Nc5ccc(F)cc5)CC4)cc3)c2cc1OC [Cabozantinib] | 1.1 |
| COc1ccc([C@@H]2CC(=O)c3c(O)cc(O)cc3O2)cc1O [Hesperetin] | 0.891 |
| COc1cc2ncnc(Nc3ccc(F)c(Cl)c3)c2cc1OCCCN1CCOCC1 [Gefitinib] | 0.893 |
| N#CC1(c2ccc(NC(=O)c3cccnc3NCc3ccncc3)cc2)CCCC1 [Apatinib] | 1.14 |
| CC1(C)NC(=O)N(c2ccc([N+](=O)[O-])c(C(F)(F)F)c2)C1=O [Nilutamide] | 1.03 |
| COc1cc2nccc(Oc3ccc(NC(=O)NC4CC4)c(Cl)c3)c2cc1C(N)=O [Lenvatinib] | 1.03 |
| COc1cc2c(N3CCN(C(=O)Nc4ccc(OC(C)C)cc4)CC3)ncnc2cc1OCCCN1CCCCC1 [Tandutinib] | 0.907 |
| C[C@@H]1O[C@@H](OC[C@H]2O[C@@H](Oc3c(-c4ccc(O)c(O)c4)oc4cc(O)cc(O)c4c3=O)[C@H](O)[C@@H](O)[C@@H]2O)[C@H](O)[C@H](O)[C@H]1O [Rutin] | 1.01 |
| N.N.O=C([O-])C[O-].[Pt+2] [Nedaplatin] | 1 |
| COc1ccc(C[C@H](N)C(=O)N[C@H]2[C@@H](O)[C@H](n3cnc4c(N(C)C)ncnc43)O[C@@H]2CO)cc1.Cl.Cl [Puromycin dihydrochloride] | 0.309 (active) |
| O=C(CCCCCCC(=O)Nc1ccccc1)NO [Vorinostat] | 0.923 |
| Nc1nc([O-])c2c(CCc3ccc(C(=O)N[C@@H](CCC(=O)[O-])C(=O)[O-])cc3)c[nH]c2n1.[Na+].[Na+] [Pemetrexed disodium] | 0.818 |
| CC(C)(S)[C@@H](N)C(=O)O [Artamine] | 1.12 |
| O=C(c1cc(Cc2n[nH]c(=O)c3ccccc23)ccc1F)N1CCN(C(=O)C2CC2)CC1 [Olaparib] | 1.09 |
| C=CC(=O)Nc1cc(Nc2nccc(-c3cn(C)c4ccccc34)n2)c(OC)cc1N(C)CCN(C)C.CS(=O)(=O)O [Osimertinib mesylate] | 1.21 |
| CC(=O)O[C@@]12CO[C@@H]1C[C@H](O)[C@@]1(C)C(=O)[C@H](O)C3=C(C)[C@@H](OC(=O)[C@H](O)[C@@H](NC(=O)OC(C)(C)C)c4ccccc4)C[C@@](O)([C@@H](OC(=O)c4ccccc4)[C@H]21)C3(C)C [Docetaxel] | 1.07 |
| Nc1nc(=O)c2c(CCc3ccc(C(=O)N[C@@H](CCC(=O)[O-])C(=O)[O-])cc3)c[nH]c2[nH]1.[Na+].[Na+] [Pemetrexed Disodium Hydrate] | 1.11 |
| CC(C)[C@H](NC(=O)[C@H](CC(=O)O)NC(=O)[C@H](CCCCN)NC(=O)[C@@H](N)CCCNC(=N)N)C(=O)N[C@@H](Cc1ccc(O)cc1)C(=O)O [Thymopentin] | 1.21 |
| Nc1nc(Cl)nc2c1ncn2[C@@H]1O[C@H](CO)[C@@H](O)[C@@H]1F [Clofarabine] | 0.91 |
| CC1=C(/C=C/C(C)=C/C=C/C(C)=C/C(=O)O)C(C)(C)CCC1 [Tretinoin] | 0.946 |
| COc1ccc(/C=C\c2cc(OC)c(OC)c(OC)c2)cc1OP(=O)([O-])[O-].[Na+].[Na+] [Fosbretabulin Disodium] | 0.57 (active) |

same assay, conditions: 1 µM; 120 h; vemurafenib co-treatment 8 µM

| SMILES | cell viability |
| --- | --- |
| COc1cc2nccc(Oc3ccc(NC(=O)C4(C(=O)Nc5ccc(F)cc5)CC4)cc3)c2cc1OC [Cabozantinib] | 0.427 (active) |
| COc1ccc([C@@H]2CC(=O)c3c(O)cc(O)cc3O2)cc1O [Hesperetin] | 1.05 |
| COc1cc2ncnc(Nc3ccc(F)c(Cl)c3)c2cc1OCCCN1CCOCC1 [Gefitinib] | 0.629 (active) |
| N#CC1(c2ccc(NC(=O)c3cccnc3NCc3ccncc3)cc2)CCCC1 [Apatinib] | 1.13 |
| CC1(C)NC(=O)N(c2ccc([N+](=O)[O-])c(C(F)(F)F)c2)C1=O [Nilutamide] | 0.997 |
| COc1cc2nccc(Oc3ccc(NC(=O)NC4CC4)c(Cl)c3)c2cc1C(N)=O [Lenvatinib] | 1.17 |
| COc1cc2c(N3CCN(C(=O)Nc4ccc(OC(C)C)cc4)CC3)ncnc2cc1OCCCN1CCCCC1 [Tandutinib] | 1.04 |
| C[C@@H]1O[C@@H](OC[C@H]2O[C@@H](Oc3c(-c4ccc(O)c(O)c4)oc4cc(O)cc(O)c4c3=O)[C@H](O)[C@@H](O)[C@@H]2O)[C@H](O)[C@H](O)[C@H]1O [Rutin] | 0.929 |
| N.N.O=C([O-])C[O-].[Pt+2] [Nedaplatin] | 1.18 |
| COc1ccc(C[C@H](N)C(=O)N[C@H]2[C@@H](O)[C@H](n3cnc4c(N(C)C)ncnc43)O[C@@H]2CO)cc1.Cl.Cl [Puromycin dihydrochloride] | 0.58 (active) |
| O=C(CCCCCCC(=O)Nc1ccccc1)NO [Vorinostat] | 1.04 |
| Nc1nc([O-])c2c(CCc3ccc(C(=O)N[C@@H](CCC(=O)[O-])C(=O)[O-])cc3)c[nH]c2n1.[Na+].[Na+] [Pemetrexed disodium] | 0.881 |
| CC(C)(S)[C@@H](N)C(=O)O [Artamine] | 1.25 |
| O=C(c1cc(Cc2n[nH]c(=O)c3ccccc23)ccc1F)N1CCN(C(=O)C2CC2)CC1 [Olaparib] | 0.92 |
| C=CC(=O)Nc1cc(Nc2nccc(-c3cn(C)c4ccccc34)n2)c(OC)cc1N(C)CCN(C)C.CS(=O)(=O)O [Osimertinib mesylate] | 0.744 (active) |
| CC(=O)O[C@@]12CO[C@@H]1C[C@H](O)[C@@]1(C)C(=O)[C@H](O)C3=C(C)[C@@H](OC(=O)[C@H](O)[C@@H](NC(=O)OC(C)(C)C)c4ccccc4)C[C@@](O)([C@@H](OC(=O)c4ccccc4)[C@H]21)C3(C)C [Docetaxel] | 0.609 (active) |
| Nc1nc(=O)c2c(CCc3ccc(C(=O)N[C@@H](CCC(=O)[O-])C(=O)[O-])cc3)c[nH]c2[nH]1.[Na+].[Na+] [Pemetrexed Disodium Hydrate] | 1.13 |
| CC(C)[C@H](NC(=O)[C@H](CC(=O)O)NC(=O)[C@H](CCCCN)NC(=O)[C@@H](N)CCCNC(=N)N)C(=O)N[C@@H](Cc1ccc(O)cc1)C(=O)O [Thymopentin] | 1.04 |
| Nc1nc(Cl)nc2c1ncn2[C@@H]1O[C@H](CO)[C@@H](O)[C@@H]1F [Clofarabine] | 0.67 (active) |
| CC1=C(/C=C/C(C)=C/C=C/C(C)=C/C(=O)O)C(C)(C)CCC1 [Tretinoin] | 1.19 |
| COc1ccc(/C=C\c2cc(OC)c(OC)c(OC)c2)cc1OP(=O)([O-])[O-].[Na+].[Na+] [Fosbretabulin Disodium] | 0.421 (active) |
